Results filed as inconclusive are left out. Activity calls are given as the source filed them.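 How the source made its calls, unless noted: active means thallium flux through the channel raised or lowered by more than 3 SD from vehicle-only wells, actives on both sides; inactive means the rest.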
Columns and labels:
[1] = test system: Aerobactin synthetase IucA (Klebsiella pneumoniae); experiment: inhibition of K. pneumoniae IucA enzyme – biochemical, Tocris library, absorbance (AID 1345561; call rule not given here;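 further: 100% = enzyme without compound and 0% = no enzyme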); details: purified IucA enzyme assay, absorbance (OD) read-out; stronger effect = lower value;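 tested at 8 µM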
[2] = viability loss in pontine glioma line – cell-based, SU-DIPG-XIII, MIPE4.0, CellTiter-Glo, qHTS, dose response (AID 1347061; cut-off not given, nearly all actives have AC50 up to about 37 µM;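 further: cells exposed to compound for 48 hours before readout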); details: CellTiter-Glo ATP luminescence
[3] = viability loss in pontine glioma line – cell-based, JHH-DIPG-1, MIPE4.0, CellTiter-Glo, qHTS, dose response (AID 1347062; cut-off not given, nearly all actives have AC50 up to about 27 µM;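 on AC50: cells exposed to compound for two days before readout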); details: JHH-DIPG-1 viability, CellTiter-Glo ATP luminescence
[4] = viability loss in pontine glioma line – cell-based, SU-DIPG-IV, MIPE4.0, CellTiter-Glo, qHTS, dose response (AID 1347063; cut-off not given, nearly all actives have AC50 up to about 30 µM;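 further: compound exposure lasted 48 hours before the viability readout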); details: CellTiter-Glo ATP luminescence
F380Y = experiment: BK channel mutant inhibitors and activators – cell-based, U2OS BacMam, thallium flux, beta subunits, selectivity assay, profiling panel (AID 1259406); details: U2OS BacMam BK variants, at 30 µM;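 further: initial slope of Thallos dye fluorescence rise after thallium is added; log ratio against the mean of 0.3% DMSO vehicle wells on the same plate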
F380Y/beta1 = experiment: as above; details: U2OS BacMam BK variants, at 30 µM
F380Y/beta2Delta = experiment: as above; details: U2OS BacMam BK variants, at 30 µM
F380Y/beta4 = experiment: as above; details: U2OS BacMam BK variants, at 30 µM
[5] = molecular target: Calcium-activated potassium channel subunit alpha-1 (Homo sapiens) + Leucine-rich repeat-containing protein 26 (Homo sapiens) (UniProt Q12791+Q2I0M4); experiment: as above; details: U2OS BacMam BK variants, F380Y/Slo1WT/gamma1, at 30 µM
R275C = experiment: as above; details: U2OS BacMam BK variants, at 30 µM
R275C/beta1 = experiment: as above; details: U2OS BacMam BK variants, at 30 µM
R275C/beta2Delta = experiment: as above; details: U2OS BacMam BK variants, at 30 µM
R275C/beta4 = experiment: as above; details: U2OS BacMam BK variants, at 30 µM
R275C/Slo1WT/beta2 = experiment: as above; details: U2OS BacMam BK variants, at 30 µM
[6] = growth inhibition of DIPG cells – cell-based, MIPE4.0 library, CellTiter-Glo luminescence, qHTS (AID 1347066; cut-off not given, nearly all actives have AC50 up to about 30 µM;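 further: cells exposed to compound for 48 hours before readout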); details: SU-DIPG-VI viability, CellTiter-Glo ATP luminescence
[7] = molecular target: ATP-dependent translocase ABCB1 (Homo sapiens) (UniProt P08183); experiment: P-glycoprotein substrate transport blockade – cell-based (AID 377; in the data active means fluorescence slope change above about 50%); details: MDR1-expressing cells, fluorescent substrate accumulation slope; stronger effect = higher value; concentration not given here
[8] = GFP-Q80 aggregate reduction, neuronal-like cells, cell-based, NGF-treated PC12, GFPQ80 (AID 1614); details: PC12 NGF-treated GFP-polyQ80 inclusion reduction;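 further: lower means fewer inclusions and 0 means no inclusions at all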

Calcium-activated potassium channel subunit alpha-1 (Homo sapiens) + Leucine-rich repeat-containing protein 26 (Homo sapiens), sequence (Q2I0M4 whole entry, looked up, one chain of several): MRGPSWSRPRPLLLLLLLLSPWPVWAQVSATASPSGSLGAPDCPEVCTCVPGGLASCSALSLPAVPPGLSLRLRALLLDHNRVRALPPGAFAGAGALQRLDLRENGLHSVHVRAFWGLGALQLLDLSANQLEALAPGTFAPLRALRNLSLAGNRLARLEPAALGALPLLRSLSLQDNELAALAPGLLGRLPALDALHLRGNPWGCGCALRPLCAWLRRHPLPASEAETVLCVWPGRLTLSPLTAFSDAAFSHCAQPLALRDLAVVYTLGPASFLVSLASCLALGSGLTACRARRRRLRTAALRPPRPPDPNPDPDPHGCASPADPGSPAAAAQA
ATP-dependent translocase ABCB1 (Homo sapiens), sequence (P08183 whole entry, looked up): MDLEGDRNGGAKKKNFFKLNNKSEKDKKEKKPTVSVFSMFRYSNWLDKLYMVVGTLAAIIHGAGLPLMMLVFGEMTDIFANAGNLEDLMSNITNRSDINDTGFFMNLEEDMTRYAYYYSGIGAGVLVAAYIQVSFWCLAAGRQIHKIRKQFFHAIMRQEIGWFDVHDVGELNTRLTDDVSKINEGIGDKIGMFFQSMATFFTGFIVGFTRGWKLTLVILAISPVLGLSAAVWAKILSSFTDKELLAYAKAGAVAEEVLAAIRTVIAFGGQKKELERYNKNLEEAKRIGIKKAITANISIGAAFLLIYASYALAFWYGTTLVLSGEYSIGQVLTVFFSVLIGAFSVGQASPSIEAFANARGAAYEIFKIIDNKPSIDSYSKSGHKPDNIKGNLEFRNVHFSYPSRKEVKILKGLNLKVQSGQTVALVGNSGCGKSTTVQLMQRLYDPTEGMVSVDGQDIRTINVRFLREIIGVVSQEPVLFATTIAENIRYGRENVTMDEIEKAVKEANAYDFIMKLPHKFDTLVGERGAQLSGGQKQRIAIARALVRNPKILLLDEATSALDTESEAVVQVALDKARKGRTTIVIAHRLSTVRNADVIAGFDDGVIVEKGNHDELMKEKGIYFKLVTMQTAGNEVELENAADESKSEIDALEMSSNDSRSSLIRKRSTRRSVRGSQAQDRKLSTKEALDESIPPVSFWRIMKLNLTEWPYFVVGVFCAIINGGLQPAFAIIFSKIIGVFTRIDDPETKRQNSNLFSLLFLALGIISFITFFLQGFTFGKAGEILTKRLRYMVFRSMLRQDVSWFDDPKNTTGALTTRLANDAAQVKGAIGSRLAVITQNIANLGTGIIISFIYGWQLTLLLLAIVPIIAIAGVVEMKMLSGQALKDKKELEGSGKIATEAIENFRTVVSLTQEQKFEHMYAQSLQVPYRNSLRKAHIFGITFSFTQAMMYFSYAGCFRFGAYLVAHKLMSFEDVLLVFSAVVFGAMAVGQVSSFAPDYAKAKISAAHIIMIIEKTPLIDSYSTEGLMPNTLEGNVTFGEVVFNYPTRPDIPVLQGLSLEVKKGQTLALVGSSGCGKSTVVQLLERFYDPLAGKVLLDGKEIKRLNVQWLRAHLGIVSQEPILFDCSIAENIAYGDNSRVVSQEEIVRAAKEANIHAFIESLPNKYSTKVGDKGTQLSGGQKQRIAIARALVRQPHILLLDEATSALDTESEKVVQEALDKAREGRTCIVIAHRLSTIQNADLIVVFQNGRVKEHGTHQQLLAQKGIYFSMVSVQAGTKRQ

Row | Compound | remaining activity [1] | outcome [2] | AC50 [3] | outcome [4] | log fold change Tl+ flux (F380Y) | log fold change Tl+ flux (F380Y/beta1) | log fold change Tl+ flux (F380Y/beta2Delta) | log fold change Tl+ flux (F380Y/beta4) | log fold change Tl+ flux [5] | log fold change Tl+ flux (R275C) | log fold change Tl+ flux (R275C/beta1) | log fold change Tl+ flux (R275C/beta2Delta) | log fold change Tl+ flux (R275C/beta4) | log fold change Tl+ flux (R275C/Slo1WT/beta2) | outcome [3] | outcome [6] | fluorescence slope change [7] | inclusion score [8]
1 | CN(C)C(=O)C(CCN1CCC(O)(c2ccc(Cl)cc2)CC1)(c1ccccc1)c1ccccc1 | 118% (inactive) | inactive | 20.9 µM (active) | inactive | 0.113 (active) | 0.203 (active) | 0.103 (active) | 0.119 (active) | -0.0267 (inactive) | -0.645 (active) | 0.0279 (inactive) | -0.504 (active) | -0.104 (inactive) | 0.0159 (inactive) |  |  |  | 
2 | NC(=O)c1cccnc1 |  |  |  | inactive | -0.0169 (inactive) | -0.0163 (inactive) | -0.015 (inactive) | 0.00589 (inactive) | 0.0332 (inactive) | -0.0297 (inactive) | 0.0353 (inactive) | 0.0215 (inactive) | 0.0149 (inactive) | 0.0115 (inactive) | inactive | inactive |  | 
3 | CC(C(=O)O)c1cccc(C(=O)c2ccccc2)c1 (stereo not drawn) |  |  |  | inactive | 0.0438 (inactive) | -0.011 (inactive) | 0.023 (inactive) | 0.0138 (inactive) | 0.0363 (inactive) | -0.00546 (inactive) | -0.000822 (inactive) | -0.0306 (inactive) | 0.00182 (inactive) | -0.0223 (inactive) |  | inactive | 70.4% (active) | 2
4 | CCCC(=O)Nc1ccc(OCC(O)CNC(C)C)c(C(C)=O)c1 (stereo not drawn) |  |  |  |  | -0.0134 (inactive) | 0.00237 (inactive) | -0.0305 (inactive) | -0.0162 (inactive) | 0.00552 (inactive) | -0.005 (inactive) | -0.0201 (inactive) | -0.0513 (inactive) | 0.0245 (inactive) | -0.0238 (inactive) |  |  |  | 2
5 | O=C(CCCN1CCC(O)(c2ccc(Cl)cc2)CC1)c1ccc(F)cc1 | 128% (inactive) | inactive |  | inactive | 0.00184 (inactive) | 0.0554 (inactive) | 0.0376 (inactive) | 0.0709 (inactive) | -0.0288 (inactive) | -0.231 (active) | 0.104 (active) | -0.165 (active) | -0.0662 (inactive) | -0.0319 (inactive) |  | inactive | 23.3% (inactive) | 
6 | CNCCCN1c2ccccc2CCc2ccccc21 |  |  |  |  | 0.121 (active) | 0.022 (inactive) | 0.152 (active) | 0.144 (active) | 0.148 (active) | 0.0168 (inactive) | 0.17 (active) | 0.152 (active) | 0.123 (inactive) | -0.0879 (inactive) |  |  |  | 
7 | N=c1nc(N2CCCCC2)cc(N)n1O | 109% (inactive) | inactive |  | inactive | -0.0693 (inactive) | 0.0169 (inactive) | -0.0535 (inactive) | -0.0416 (inactive) | 0.00253 (inactive) | -0.0452 (inactive) | -0.0046 (inactive) | -0.0232 (inactive) | 0.0196 (inactive) | 0.0414 (inactive) | inactive | inactive |  | 1

Reference: PubChem BioAssay
